From the supplement of paper PMC9694430
Where “and” joins values, the source holds several entries; their conditions need not be identical. Equal entries are not always repeated. Structures can show the parent of a compound that is named as a salt.

Key:
Experiment in all cases: thermal shift delta Tm vs DMSO control; higher = stronger stabilization (binding)
Conditions in all cases: 12.5 µM; protein concentration 2 µM
[1] = test system: LOC_OS04G57630-cb004
Procedure, shortened: (§1)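 Heating from 25°C to 95°C at 0.05°C/s, fluorescence was recorded for 19.5 μl wells of 2 μM E. coli-expressed, purified rice kinase domain in 100 mM potassium phosphate pH 7.5, 150 mM NaCl, 10% glycerol and 5 × SYPRO Orange with compound in DMSO. Boltzmann fits gave melting temperatures for this differential scanning fluorimetry assay. The shift reported is the mean of three replicates against the DMSO-only protein.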

[2] = test system: LOC_OS05G07850-cb002
Procedure, shortened: as §1

[3] = test system: LOC_OS05G16824-cb004
Procedure, shortened: as §1

[4] = test system: LOC_OS05G28520-cb001
Procedure, shortened: as §1

[5] = test system: LOC_OS05G30820-cb001
Procedure, shortened: as §1

[6] = test system: LOC_OS05G43570-cb004
Procedure, shortened: as §1

[7] = test system: LOC_OS06G16330-cb003
LOC_OS06G16330-cb003, sequence (as listed by the source): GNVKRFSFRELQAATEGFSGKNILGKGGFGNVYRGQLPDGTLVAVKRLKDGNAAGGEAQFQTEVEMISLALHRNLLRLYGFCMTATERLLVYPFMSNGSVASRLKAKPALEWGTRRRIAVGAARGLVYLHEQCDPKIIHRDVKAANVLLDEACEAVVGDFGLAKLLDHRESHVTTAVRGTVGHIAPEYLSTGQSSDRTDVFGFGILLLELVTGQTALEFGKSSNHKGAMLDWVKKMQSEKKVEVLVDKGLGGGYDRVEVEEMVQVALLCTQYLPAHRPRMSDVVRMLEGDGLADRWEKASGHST
Procedure, shortened: as §1

[8] = test system: T1, LOC_OS06G22820-cb001
T1 sequence (whole entry): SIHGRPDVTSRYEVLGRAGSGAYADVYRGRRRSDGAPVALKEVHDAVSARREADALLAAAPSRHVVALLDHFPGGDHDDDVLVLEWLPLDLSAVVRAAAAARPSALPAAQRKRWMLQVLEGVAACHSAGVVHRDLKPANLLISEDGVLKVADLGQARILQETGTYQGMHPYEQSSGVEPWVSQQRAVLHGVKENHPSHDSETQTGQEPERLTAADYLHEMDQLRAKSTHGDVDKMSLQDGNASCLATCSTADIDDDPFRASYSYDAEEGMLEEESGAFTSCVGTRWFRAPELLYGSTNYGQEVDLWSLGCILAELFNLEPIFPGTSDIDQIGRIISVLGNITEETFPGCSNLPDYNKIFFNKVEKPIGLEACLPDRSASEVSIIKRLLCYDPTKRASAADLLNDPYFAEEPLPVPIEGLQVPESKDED
Procedure, shortened: as §1

[9] = test system: LOC_OS07G06570-cb004
Procedure, shortened: as §1

[10] = test system: LOC_OS07G07230-cb001
Procedure, shortened: as §1
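Also: purified Escherichia coli-expressed rice kinase domain construct.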

| SMILES | thermal shift delta Tm [1] | thermal shift delta Tm [2] | thermal shift delta Tm [3] | thermal shift delta Tm [4] | thermal shift delta Tm [5] | thermal shift delta Tm [6] | thermal shift delta Tm [7] | thermal shift delta Tm [8] | thermal shift delta Tm [9] | thermal shift delta Tm [10] |
| --- | --- | --- | --- | --- | --- | --- | --- | --- | --- | --- |
| CCN(C)S(=O)(=O)Nc1ccc(F)c(C(=O)c2c[nH]c3ncc(-c4cnc(C5CC5)nc4)cc23)c1F | 1.47 °C | 6.9 °C | 1.58 °C | 1.1 °C | 0.45 °C | 0.13 °C | 1.23 °C | 0.65 °C | 0.34 °C | 1.77 °C |
| CO[C@H]1CC[C@H](N2C(=O)CNc3ncc(-c4ccc(C(C)(C)O)nc4)nc32)CC1 | -0.07 °C | 0.66 °C | -2.4 °C | 0.49 °C | 0.29 °C | 0.48 °C | -0.57 °C | 0.55 °C | 0.79 °C | 0.66 °C |
| O=C(NCCCNc1nc(Nc2cccc(NC(=O)N3CCCC3)c2)ncc1I)c1cccs1 | 5.69 °C | 12.1 °C | 10.4 °C | 0.99 °C | 3.99 °C | 1.24 °C | 9.95 °C | 0.36 °C | 0.51 °C | 0.21 °C |
| CCCCCCCCc1ccc(CCC(N)(CO)CO)cc1 [Fingolimod (FTY720) HCl] | -0.4 °C | 1.83 °C | -4.01 °C | -0.43 °C | -0.07 °C | -1.13 °C | -1.94 °C | 0.07 °C | 0.28 °C | -1.48 °C |
| N#Cc1cnc(Nc2cc(NC[C@H]3CNCCO3)c(C(F)(F)F)cn2)cn1 | 0.23 °C | 4.22 °C | 4.42 °C | 0.04 °C | 0.75 °C | 0.11 °C | 2.23 °C | 0.3 °C | 1.08 °C | 0.52 °C |
| CCCCCCCCCC(=O)CC(O)S(=O)(=O)O (stereo not given) [Sodium Houttuyfonate] | 0.61 °C | 0.71 °C | -0.1 °C | 0.13 °C | 0.21 °C | 0.52 °C | -8.96 °C | -0.11 °C | 0.7 °C | 0.34 °C |
| O=C(NOC[C@H](O)CO)c1ccc(F)c(F)c1Nc1ccc(I)cc1F | -0.16 °C | -0.38 °C | 0.88 °C | 0.62 °C | 0.37 °C | 1.5 °C | 0.23 °C | 1.03 °C | 1.11 °C | 0.26 °C |
| C#Cc1cccc(Nc2ncnc3cc(OC)c(OCCCCCCC(=O)NO)cc23)c1 | 0.04 °C | 7.33 °C | -6.18 °C | 0.35 °C | 0.58 °C | 0.66 °C | 1.72 °C | 0.49 °C | 0.91 °C | -0.06 °C |
| N#Cc1c(NC(=O)c2cccc3ccccc23)sc2c1CCCC2 [JNK Inhibitor IX] | 0.22 °C | 0.04 °C | -1.1 °C | 0.77 °C | 0.43 °C | 0.27 °C | -0.09 °C | 0.6 °C | 0.83 °C | 0.4 °C |
| CN1CCN(c2ccc(C(=O)Nc3n[nH]c4ccc(Cc5cc(F)cc(F)c5)cc34)c(NC3CCOCC3)c2)CC1 [Entrectinib (RXDX-101)] | 2.05 °C | 10.2 °C | 5.23 °C | 3.71 °C | 0.38 °C | 0.47 °C | 8.44 °C | 0.27 °C | 0.88 °C | 0.63 °C |
| C=CC(=O)N1CCC(Oc2cc3c(Nc4ccc(Cl)c(Cl)c4F)ncnc3cc2OC)CC1 [Poziotinib (HM781-36B)] | 0.32 °C | 4.97 °C | -0.85 °C | 0.58 °C | 0.44 °C | 0.15 °C | 8.31 °C | 0.44 °C | 0.72 °C | 0.28 °C |
| Cc1[nH]c(/C=C2\C(=O)Nc3ccc(S(=O)(=O)Cc4c(Cl)cccc4Cl)cc32)c(C)c1C(=O)N1CCC[C@@H]1CN1CCCC1 | 2.32 °C | 10.3 °C | 0 °C | 0.75 °C | 0.48 °C | 0.55 °C | 6.03 °C | 0.86 °C | 0.77 °C | 0.98 °C |
| Cc1cnc(-c2cnc(NCCNc3ccc(C#N)cn3)nc2-c2ccc(Cl)cc2Cl)[nH]1 | -0.09 °C and 0.72 °C | 4.65 °C and 4.93 °C | 1.04 °C and 0.06 °C | 0.2 °C and 0.82 °C | 0.54 °C and 0.26 °C | 0.69 °C and 1.04 °C | -0.09 °C and -0.17 °C | 0.67 °C and 1.04 °C | 0.67 °C and 1.49 °C | 0.25 °C and -0.23 °C |
| Nc1nccc(Oc2ccc3c(C(=O)Nc4cccc(C(F)(F)F)c4)cccc3c2)n1 | 0.43 °C | -1.62 °C | -1.01 °C | 0.93 °C | 0.73 °C | 0.58 °C | 0 °C | 0.99 °C | 1.61 °C | 0.15 °C |
| C[C@]1(O)C[C@@H](c2nc(-c3ccc4ccc(-c5ccccc5)nc4c3)c3c(N)nccn32)C1 [Linsitinib (OSI-906)] | 0.91 °C | 1.48 °C | 1.1 °C | 0.92 °C | 0.67 °C | 0.81 °C | 0.92 °C | 0.94 °C | 1.13 °C | 0.34 °C |
| COc1ccc(COc2ccc(Cc3cnc(N)nc3N)cc2OC)cc1 | 0.05 °C | 0.49 °C | -1.41 °C | 0.33 °C | 0.26 °C | 0.4 °C | 1.65 °C | 0.41 °C | 0.82 °C | -0.38 °C |
| COc1cc(OC)cc(-c2cc3cnc(N)nc3nc2NC(=O)NC(C)(C)C)c1 | 0.07 °C | 1.66 °C | -1.45 °C | -0.04 °C | 0.11 °C | 0.05 °C | -0.44 °C | 0.29 °C | 1.06 °C | 1 °C |
| O=C(Nc1cccc(Cl)c1)Nc1ncc(CCNc2ncnc3ccsc23)s1 [SNS-314 Mesylate] | 2.15 °C | 7.18 °C | 2.52 °C | 1.77 °C | 0.46 °C | 1.08 °C | 4.68 °C | 1.24 °C | 0.91 °C | -0.06 °C |
| Cc1c(C(=O)Nc2ccc(Oc3ccnc4[nH]cc(-c5ccccc5)c34)c(F)c2)c(=O)n(-c2ccc(F)cc2)n1C | 0.42 °C | 14.4 °C | 1.37 °C | 0.13 °C | 0.63 °C | 0.25 °C | 6.4 °C | 0.86 °C | 1.05 °C | -0.13 °C |
| N#CC(=C(/N)Sc1ccccc1N)/C(C#N)=C(\N)Sc1ccccc1N | -0.53 °C | -1.4 °C | -1.67 °C | 1.16 °C | 0.39 °C | 0.33 °C | 1.2 °C | 1.19 °C | -0.22 °C | 0.58 °C |
| O=C(Cc1ccc(-c2ccc(OCCN3CCOCC3)cc2)cn1)NCc1ccccc1 | 0.12 °C | 0.35 °C | -2.04 °C | 0.32 °C | 0.37 °C | 0.34 °C | -0.02 °C | 0.6 °C | 0.25 °C | -0.12 °C |
| CN(C)C/C=C/C(=O)Nc1cc2c(Nc3ccc(F)c(Cl)c3)ncnc2cc1O[C@H]1CCOC1 [Afatinib (BIBW2992)] | -0.38 °C | 7.09 °C | 0.09 °C | 0.25 °C | 0.35 °C | 0.5 °C | 1 °C | 0.48 °C | 0.78 °C | 0.57 °C |
